Data reported in PubChem BioAssay (Tox21).
Records with an inconclusive call do not appear. Entries that show only a call come without a potency. The source made the active and inactive calls. Unless noted, calls follow the shape of the dose curve; as a rule, active = well fitted curve in the direction sought with a large enough effect in the repeat runs; inconclusive = weak or mixed curves; inactive = no such curve, though single readings can be large; an effect the other way counts as inactive or inconclusive.

Experiments:
[1] = qHTS assay to identify small molecule antagonists of the vitamin D receptor (VDR) signaling pathway - cell viability counter screen (AID 743225); also: nearly all actives have a fitted effect of over 50% in size
Outline: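 Compounds were pinned onto VDR-bla HEK 293T cells together with 1-alpha,25-dihydroxyvitamin D3 at 3 nM final. After 16 h at 37C and 5% CO2 plus the reporter readout, cell viability was measured by CellTiter-Glo luminescence (30 min, room temperature).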

[2] = qHTS assay to identify small molecule agonists of the NFkB signaling pathway (AID 1159509; active = well fitted curve in the direction sought with a large enough effect in the signal ratio in the repeat runs, not every such curve was filed as active; the % refers to the signal ratio; also: series mostly up to about 61 µM)
Outline: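 ME-180 NFkB-bla, 2,000 cells/well, overnight plating; cpd pinned in DMSO, 5 h 37 C; B/G FRET substrate 1.5 h RT; ex 405, em 460/530 nm.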

[3] = qHTS assay to identify small molecule agonists of the NFkB signaling pathway - cell viability counter screen (AID 1159515; calls by dose curve; also: series mostly up to about 61 µM; nearly all actives have a fitted effect of over 55% in size)
Outline: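 Using the same wells as the NFkB reporter read, ME-180 NFkB-bla cells given compounds for 5 hr were assessed for viability via CellTiter-Glo, with luminescence taken after a 30 min room-temperature incubation.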

[4] = qHTS assay to identify small molecule agonists of the endoplasmic reticulum stress response signaling pathway (AID 1159516; active = well fitted activation curve with a large enough effect in the signal ratio in the repeat runs, not every such curve was filed as active; the % refers to the signal ratio)
Outline: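 An ESRE-bla HeLa cell assay: compounds were pin-transferred from DMSO onto overnight-plated cells and left 5 hr at 37 C. Substrate was then loaded for 2 hr at room temperature before reading fluorescence at 460 nm and 530 nm.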

[5] = qHTS assay to identify small molecule antagonists of the retinoid-related orphan receptor gamma (ROR-gamma) signaling pathway - cell viability counter screen (AID 1159520); also: nearly all actives have a fitted effect of over 50% in size
Outline: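 Cytotoxicity was read from cellular ATP (CellTiter-Glo luminescence) after 16 hr at 37 C with 1 uM doxycycline induction. The inducer was added 2 hr after compound transfer to Tet-on ROR gamma CHO cells.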

[6] = qHTS assay to identify small molecule agonists of the AP-1 signaling pathway - cell viability counter screen (AID 1159525; calls by dose curve; also: nearly all actives have a fitted effect of over 55% in size)
Outline: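 Luminescent ATP readout (Cell Titer Glo, 30 min RT), normalised to DMSO and tetra n-octyl ammonium bromide controls. Cells were ME-180 AP-1-bla in 0.5% dialyzed FBS Opti-MEM, with a 5 h, 37 °C compound exposure.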

[7] = qHTS assay to identify small molecule agonists of the AP-1 signaling pathway (AID 1159526; calls by dose curve)
[8] = qHTS assay to identify small molecule antagonists of the retinoid acid receptor (RAR) signaling pathway - cell viability counter screen (AID 1159551); also: nearly all actives have a fitted effect of over 35% in size
Outline: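 Retinol-stimulated (1 uM final) C3RL4 cells, compound 6 h, 37 C; readout CellTiter-Glo luminescence (ATP) after 30 min RT incubation.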

[9] = qHTS assay to identify small molecule antagonists of the retinoic acid receptor (RAR) signaling pathway (AID 1159552; also: nearly all actives have a fitted effect of over 50% in size)
Outline: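 Test chemicals and DMSO controls were pin-transferred onto C3RL4 cells a day after seeding; retinol (1 uM final) followed at once. Luminescent reporter output was quantified after 6 hr of co-incubation and 30 min with detection reagent.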

[10] = qHTS assay to identify small molecule agonists of the vitamin D receptor (VDR) signaling pathway - cell viability counter screen (AID 743224); also: series mostly up to about 63 µM; nearly all actives have a fitted effect of over 50% in size
Outline: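 Plated VDR-bla cells (4 h, 37C) received compound, incubated 16 h, then LiveBLAzer substrate 2 h RT; CellTiter-Glo added afterwards, luminescence read at 30 min.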

[11] = biological target: Nuclear receptor ROR-gamma (Homo sapiens) (UniProt P51449); experiment: qHTS assay to identify small molecule antagonists of the retinoid-related orphan receptor gamma (ROR-gamma) signaling pathway (AID 1159521)
Outline: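 Test compounds were applied to Tet-on RORγ CHO cells 2 h ahead of doxycycline hyclate (1 uM final). Luciferase reporter activity was quantified by luminescence after 16 h at 37 C and 5% CO2.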

[12] = biological target: Retinoic acid receptor RXR-alpha (Homo sapiens) (UniProt P19793); experiment: qHTS assay to identify small molecule agonists of the RXR signaling pathway (AID 1159527; calls by dose curve; also: nearly all actives have a fitted effect of over 35% in size)
Outline: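 Using 9-cis retinoic acid as the reference agonist, chemicals were tested in HEK 293T cells […] for 16 hr; substrate loading lasted 2 hr at room temperature.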

[13] = qHTS assay to identify small molecule agonists of the RXR signaling pathway - cell viability counter screen (AID 1159529)
Outline: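 Compounds dissolved in DMSO were pinned onto HEK 293T cells carrying a beta-lactamase reporter under RXR-alpha control and incubated 16 hr. Cytotoxicity was then quantified by CellTiter-Glo luminescence.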

[14] = qHTS assay to identify small molecule agonists of the retinoic acid receptor (RAR) signaling pathway (AID 1159553); also: potency is read from the fitted curve at half-maximal effect
Outline: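 Reporter readout comes from luciferase under RARE control in C3RL4 cells; compound exposure lasts 6 hr at 37 C in 5% CO2, and luminescence is recorded following a 30 min room-temperature incubation with reagent.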

Sequence of Retinoic acid receptor RXR-alpha (Homo sapiens) (P19793 whole entry, looked up): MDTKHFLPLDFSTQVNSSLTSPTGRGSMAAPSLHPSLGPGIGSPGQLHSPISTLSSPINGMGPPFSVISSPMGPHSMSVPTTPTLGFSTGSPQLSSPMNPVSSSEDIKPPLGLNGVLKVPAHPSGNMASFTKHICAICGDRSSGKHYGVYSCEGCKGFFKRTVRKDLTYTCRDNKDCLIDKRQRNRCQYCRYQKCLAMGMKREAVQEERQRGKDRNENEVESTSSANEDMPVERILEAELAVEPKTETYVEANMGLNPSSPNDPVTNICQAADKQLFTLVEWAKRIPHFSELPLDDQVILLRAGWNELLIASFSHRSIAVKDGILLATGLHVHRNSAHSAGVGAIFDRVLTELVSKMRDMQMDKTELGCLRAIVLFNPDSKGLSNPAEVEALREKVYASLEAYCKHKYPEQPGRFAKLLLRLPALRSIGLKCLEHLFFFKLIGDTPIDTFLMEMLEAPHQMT

| SMILES | Potency [1] | outcome [2] | Potency [3] | outcome [4] | Potency [5] | Potency [6] | outcome [7] | Potency [8] | Potency [9] | Potency [10] | Potency [11] | Potency [12] | Potency [13] | Potency [14] |
| --- | --- | --- | --- | --- | --- | --- | --- | --- | --- | --- | --- | --- | --- | --- |
| CC(C)N(C(=O)COc1nnc(C(F)(F)F)s1)c1ccc(F)cc1 | inactive | inactive | inactive | inactive | inactive | inactive | inactive | inactive | inactive |  |  |  |  |  |
| CC/C(=N\OC/C=C/Cl)C1=C(O)CC(C2CCOCC2)CC1=O (centres undefined) | inactive | inactive | inactive | inactive | inactive | inactive | inactive | inactive |  | inactive | inactive | inactive | inactive |  |
| CCCCN=C=O | inactive | inactive | inactive | inactive |  | inactive | inactive | inactive | inactive | inactive | inactive |  | inactive | inactive |
| CCCCCC[N+](=O)[O-] | inactive | inactive | inactive | inactive | inactive | inactive | inactive | inactive |  | inactive |  | inactive | inactive |  |
| ClCc1ccccc1 | inactive | inactive | inactive | inactive | inactive | inactive | inactive | inactive | inactive | inactive | inactive |  | inactive | inactive |
| Clc1cc(Cl)c(Cl)c(Cl)c1 |  | inactive | inactive | inactive | inactive | inactive | inactive | inactive | inactive | inactive |  |  | inactive | inactive |
| O=C(O)COc1ccc(Cl)cc1 | inactive | inactive | inactive | inactive | inactive | inactive | inactive | inactive | inactive | inactive |  |  | inactive | inactive |
| ClCCCCBr | inactive | inactive | inactive | inactive |  | inactive | inactive | inactive | inactive | inactive | inactive |  | inactive | inactive |
| Cl/C=C\Cl | inactive | inactive | inactive | inactive | inactive | inactive | inactive |  | inactive | inactive | inactive | inactive | inactive | inactive |
| Cc1ccc(N)cc1C | inactive | inactive | inactive | inactive | inactive | inactive | inactive | inactive | inactive | inactive | inactive | inactive | inactive | 69.1 µM (active) |
